Assay outcomes: PubChem, National Center for Advancing Translational Sciences (NCATS)
JMJD2A Tudor – JMJD2A Tudor domain (human) inhibition | Potency, µM (doses to about 114 µM), without a hit: top-dose activity change, negative = inhibition, hits mostly inhibitors | AlphaScreen JMJD2A-Tudor / H3K4me3 peptide binding | hit rate 4.4% among 390,000 | AID 504339 | O75164; further: potency means the concentration at half of the fitted maximal effect; on the % scale 0 is the no-effect control and ±100 the full control effect; nearly all actives have a fitted effect of over 50% in size
JMJD2E inh – blocks human JMJD2E demethylase activity; B2RXH2; JMJD2E catalytic domain, FDH-coupled NADH fluorescence (FDH is formaldehyde dehydrogenase); Potency, µM (series often up to 57.1 µM), inactives show at the highest dose activity change, negative = inhibition, most hits filed as inhibitors; hit rate 1.6% among 230,000; AID 2147; active means well fitted inhibition curve with a large enough effect, not every such curve was filed as active; inconclusive means small, poorly fitted or top-dose-only effect, or another doubt; inactive means no such curve, though single readings can be large or run the other way;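 further: potency means the concentration at half of the fitted maximal effect; 0% = wells with enzyme and -100% = buffer wells without enzyme; nearly all actives have a fitted effect of over 50% in size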
HP1b binding inh – inhibitors of HP1-beta chromodomain binding to methylated histone tails; AlphaScreen HP1-beta / biotin-H3K9me3 peptide binding; AID 540317; Potency, µM (series often up to 114 µM), inactives show at the highest dose activity change, negative = inhibition, hits mostly inhibitors; hit rate 0.56% among 390,000; further: potency means the concentration at half of the fitted maximal effect; nearly all actives have a fitted effect of over 70% in size
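Compound inhibition of the preformed complex between 50 nM HP1-beta and 50 nM biotinylated H3K9me3 peptide was read by AlphaScreen. Buffer was PBS pH 7.4 with 0.01% Tween-20. Incubations ran 30 min at room temperature, with 10 ug/mL donor/acceptor beads.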
BAZ2B block – inhibitors of human BAZ2B bromodomain | hit rate 4.4% among 360,000 | Potency, µM (doses to about 114 µM), for inactives: at the highest dose activity change, negative = inhibition, most hits filed as inhibitors | Q9UIF8 | AlphaScreen BAZ2B-H3K14Ac peptide displacement; further: potency means the concentration at half of the fitted maximal effect; on the % scale 0 is the no-effect control and ±100 the full control effect; nearly all actives have a fitted effect of over 60% in size
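BAZ2B 50 nM plus b-H3(5-23)K14Ac 50 nM, PBS pH 7.4/0.01% Tween-20, 30 min RT; compound added (max 110 uM), 30 min RT; streptavidin donor/Ni-chelate acceptor beads 10 ug/mL final, 20 min dark; AlphaScreen read.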
L3MBTL1 inh – blocks human L3MBTL1. hit rate 0.66% among 230,000. Q9Y468. AlphaScreen L3MBTL1–H3K9me1 peptide binding. Potency, µM (top dose mostly 57.1 µM), inactives show at the highest dose activity, negative = inhibition, usual class: inhibitors; further: potency means the concentration at half of the fitted maximal effect; on the % scale 0 is the no-effect control and ±100 the full control effect; nearly all actives have a fitted effect of over 60% in size
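AlphaScreen assay: L3MBTL1 (50 nM final) was preincubated 30 min at room temperature with biotinylated H3(1-15)K9me1 peptide (75 nM final), then 30 min with library compounds; streptavidin donor and nickel chelate acceptor beads (10 ug/mL final) added, 30 min dark.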
PI5P4Ka inh – inhibitors of human PI5P4K alpha; P48426; PI5P4Kalpha enzyme, ADP-Glo luminescence, 60 min; active compounds read low; max response, %; hit rate 1.2% among 330,000; active means max response of -50% or lower; inconclusive means between -30% and -50%; inactive means -30% or higher; further: value at the top dose of about 77 µM; on the % scale 0 is the no-effect control and ±100 the full control effect
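ADP-Glo luminescence end-point read after a 60 min room-temperature kinase reaction of PI5P4Kalpha plus substrate, initiated with ATP at 5 microM final. Buffer: 0.038 M HEPES pH 7.4, EGTA, 0.1% CHAPS, 5% DMSO.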
Numbers without * were called inactive; ? = inconclusive; / = not tested or not shown; ! = not confirmed by another sample; [ ] = another dose, or the depositor's remark. Only some compounds are listed: those with a hit (about 5.7% of all), similar ones and a draw of the others. Unless noted, the call rests on the fitted dose curve; in most records, active means well fitted inhibition curve with a large enough effect; inconclusive means small, poorly fitted or top-dose-only effect; inactive means no such curve, though single readings can be large or run the other way.

SMILES	JMJD2A Tudor	JMJD2E inh	HP1b binding inh	BAZ2B block	L3MBTL1 inh	PI5P4Ka inh
CCOC(=O)c1noc2ncnc(N3CCN(c4cccc(C(F)(F)F)c4)CC3)c12	-13%	/	89%	-3%	/	/
Cc1ccc(-c2onc(C)c2C)cc1S(=O)(=O)Nc1cccc(Cl)c1C	-16%	/	12%	3%	/	/
COc1cccc(C2c3c(oc4cc(C)cc(C)c4c3=O)C(=O)N2CCc2ccc(OC)c(OC)c2)c1 (stereo unspecified)	1%	/	33%	0%	/	/
COc1cccc(/C=N/n2c(-c3n[nH]c4c3CCC4)n[nH]c2=S)c1O	7.9µM*	32µM*	?	-2%	11%	-28
CC(C)[C@@H]1NC(=O)c2cc([N+](=O)[O-])cc(I)c2NCCC[C@@H](C(N)=O)NC(=O)[C@H](CO)NC1=O	-18%	1%	32%	?	2%	0
C=CCn1c(-c2ccc(OC)cc2)csc1=Nc1c(C)n(C)n(-c2ccccc2)c1=O	?	-2%	-10%	?	/	-8
Cn1c(-c2ccc([N+](=O)[O-])cc2)nc2ccccc21	-22%	12%	58%	2%	11%	6
COc1c(N2CCN[C@H](C)C2)c(F)cc2c(=O)c(C(=O)O)cn(C3CC3)c12	-17%	/	10%	0%	/	0
CC1CCCCN1CCCNC(=O)c1cc(Sc2cccc(Cl)c2)nc2ccccc12 (stereo unspecified)	-26%	/	7%	-12%	/	/
c1ccc2c(c1)nc(N1CCCCCC1)c1ccccc12	18µM*	?	290%	129%	117%	11
O=[N+]([O-])c1ccc([N+](=O)[O-])c(Nc2ccc(N3CCOCC3)cc2)c1	18µM*	5%	?	18µM*	-9%	-2
Cc1ccc(C)c(-c2[nH]c3c(c2-c2c(-n4cccc4)n(C)c(=O)n(C)c2=O)c(=O)n(C)c(=O)n3C)c1	-24%	/	14%	?	/	/
CCOc1ccc(NCc2cc3c(C(C)(C)C)nn(-c4ccccc4)c3[nH]c2=O)cc1	50µM*	?	?	22µM*	/	/
N#C/C(=C\c1cccs1)C(=O)NCc1ccccc1	40µM*	1%	11%	3%	7%	-25
Cc1cccc(NC(=O)CS(=O)(=O)c2cccc3nsnc23)c1	-5%	/	19%[57 µM]	-2%	/	/
Cc1cccc(NC(=O)c2nc[nH]c2C(=O)N[C@@H](C)CO)c1	/	/	/	/	/	-3
CCOC(=O)c1[nH]cnc1C(=O)Nc1ccccc1OC	?	3%	34%	89µM*	?	-4
S=c1[nH]nc(-c2ccc(Cl)cc2)n1Cc1ccccc1	?	-3%	6%	-6%	-12%	/
Cc1ccc(-n2[nH]c(=O)c(-c3ccccn3)c2C)cc1	-31%	-3%	6%	45µM*	-20%	-1
O=C1/C(=C/c2cccs2)NC(=S)N1C1CC1	40µM*	-6%	14%	-33%	-1%	-11
CC(C(=O)Nc1ccccc1C(F)(F)F)N1CCN(C)CC1 (stereo unspecified)	25µM*	/	?	79µM*	9%[2.29 µM]	-1
CCOC(=O)C1=C(C)N=c2s/c(=C\c3ccc(OCC(=O)O)c(OC)c3)c(=O)n2C1c1ccc(OC)cc1 (stereo unspecified)	79µM*	/	8%	79µM*	/	-61*
CCc1ccc(-n2c(=O)c3cccnc3n2CC(=O)N(CC)c2cccc(C)c2)cc1	90%	/	142%	95%	/	/
FC(F)(F)c1ccc2c(c1)C1C=CCC1C(c1ccncc1)N2 (stereo unspecified)	?	?	-8%	45µM*	?	-3
Cc1cc(Br)ccc1NC(=O)c1coc(=O)c2ccccc12	7%	/	22%	-10%	/	/
SMILES	JMJD2A Tudor	JMJD2E inh	HP1b binding inh	BAZ2B block	L3MBTL1 inh	PI5P4Ka inh
O=C1NCC(c2ccccc2)C1C(=O)N/N=C/c1ccc(Cl)s1 (stereo unspecified)	-26%	-15%	14%	?	-15%	6
CN1C(=O)C(Cl)(Cl)C(=O)c2ccccc21	28µM*	?	-14%	40µM*	-13%	-89*
Cc1ccc(C(=O)Nc2cccc(C(F)(F)F)c2)cc1NC(=O)c1c[nH]c2cc(C(F)(F)F)ccc2c1=O	-9%	/	47%	/	-2%	-1
Cc1cc(C)nc(SC2CC(=O)N(c3ccc(C)c(C)c3)C2=O)n1 (stereo unspecified)	2%	/	58%	-1%	1%	0
O=C(O)c1ccc(-c2ccc(Cl)cc2Cl)o1	-28%	-2%	3%	-26%	/	?
Cc1ccc(N=Nc2c(C)[nH]n(-c3ccccc3)c2=O)cc1Br	?	/	-2%	13µM*	-5%	0
COc1ccc(CCn2c(-c3ccncc3)n[nH]c2=S)cc1OC	?	?	-9%	-33%	7%[11.4 µM]	-9
S=C(Nc1cccc(Cl)c1)NC1CCCCC1	-4%	8%	49%	4%	1%	2
CC(=O)NC(c1cccc(F)c1)c1nc(-c2cccc(C(C)C)c2)cs1 (stereo unspecified)	/	/	/	/	/	25
Cc1cccc(NC(=O)CSc2nnc(-c3ccco3)c(-c3ccco3)n2)c1C	50µM*	?	?	35µM*	?	-77*
CCC(OC(=O)c1cccs1)C(=O)NCc1ccc2c(c1)OCO2 (stereo unspecified)	100µM*	3%	11%	-5%	4%[11.4 µM]	0
CC1C(=O)N2CCCc3cc(S(=O)(=O)N(C)c4ccccc4)cc1c32 (stereo unspecified)	-22%	/	36%	56µM*	/	-2
